The record followed here is PubChem BioAssay (NCATS).

Inconclusive results are not listed. The source made the active and inactive calls. Unless noted, calls come from the whole dose curve; as a rule, active = well fitted curve in the direction sought with a large enough effect; inconclusive = small, poorly fitted or top-dose-only effect, or another doubt; inactive = no such curve, though single readings can be large; an effect the other way counts as inactive or inconclusive.

Assay [1] is described as follows: OV-KATE Cancer Cell Toxicity qHTS against the NCATS CANVASS Library (AID 1347345). An outline of the steps: (§1)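 In this cytotoxicity screen, 1000 cells per well rested 4 hours, then received compound (11 concentrations) for a 72-hour incubation; an ATP-dependent luminescent signal (CellTiter-Glo) was the endpoint.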
Assay [2] can be described thus: UWB1.289 Cancer Cell Toxicity qHTS against the NCATS CANVASS Library (AID 1347347). In a few lines:
as §1

Assay [3] in a line: OV-SAHO Cancer Cell Toxicity qHTS against the NCATS CANVASS Library (AID 1347348). In a few lines:
as §1

The nature of assay [4]: Panc-1005 Cancer Cell Toxicity qHTS against the NCATS CANVASS Library (AID 1347349). An outline of the steps: as §1
Assay [5] is described as follows: SW1088 Cancer Cell Toxicity qHTS against the NCATS CANVASS Library (AID 1347350). An outline of the steps: as §1
A short description of assay [6]: COV-362 Cancer Cell Toxicity qHTS against the NCATS CANVASS Library (AID 1347352). In a few lines: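 Luminescent ATP read-out (CellTiter-Glo, 15min at room temperature) measures survival after cells face an 11-point compound series for 72 hours at 37 degrees C/5% CO2.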
A short description of assay [7]: qHTS for Antimalaria activity screened against the NCATS CANVASS Library (AID 1347380). In a few lines:
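Dd2 strain, infected erythrocytes 2.5% Hct final / 0.3% parasitemia. 11-pt qHTS titration, 72 h, 37C, 5% O2, 5% CO2. Lysis buffer + SYBR Green, 18 h, fluorescence 485/535 nm.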

Assay [8] relates to Zika virus NS2B-NS3 protease (linked construct). As to the kind of experiment: Primary screen NINDS Rhodamine qHTS for Zika virus inhibitors (AID 1347160). An outline of the steps:
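Kinetic fluorescence (Ex 480 nm, Em 540 nm) over 15 min with 1.5 microM Rhodamine110 peptide and 25 nM linked protease.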

Assay [9] in a line: qHTS assay to identify inhibitors of the type 1 interferon - major histocompatibility complex class I in skeletal muscle: Counter screen cell viability and HiBit confirmation (AID 1347412). The settings on record: iHSKM muscle cells + IFN-b, HiBiT or CellTiter-Glo, 24 h; for activity change, negative = inhibition: at 45.9 µM (top of the series). An outline of the steps: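 Human myoblast knock-in line, 4.0 ng/ml IFN-beta stimulation, 24 h compound treatment. Endpoints: HiBiT lytic luminescence (HLA-B level) and CellTiter Glo (ATP). Dosing 12 concentrations, 3-fold steps, 46 uM highest final.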

A short description of assay [10]: Cytotoxicity counterscreen for inhibitors of SARS-CoV-2 cell entry (AID 1645845; calls by dose curve). The settings on record: outcome: at 57.1 µM (top of the series) unless noted. An outline of the steps: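 Expi293F/hACE2 cells seeded overnight; cpd pin-transferred in DMSO, 1 h preincubation, + media, 48 h 37 C 5% CO2; ATPLite 1step luminescence; normalized to cells and no cells.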

Assay [11] is described as follows: Primary qHTS to identify inhibitors of SARS-CoV-2 cell entry (AID 1645846; calls by dose curve). The settings on record: SARS-CoV-2 pseudovirus cell entry assay, luminescence; activity change, negative = inhibition: at 57.1 µM (top of the series) unless noted; outcome: at 57.1 µM (top of the series) unless noted. An outline of the steps:
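Using luciferase-reporting pseudoviruses carrying Wuhan-Hu-1 spike, the screen tracks entry into stably ACE2-expressing cells over 48 hr. Activity is expressed relative to spike particles versus particles lacking any fusion protein.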

Assay [12] is described as follows: Primary qHTS for inhibitors of nuclear receptor binding SET domain protein 2 (NSD2) in an isogenic RCH-ACV NSD2 p.E1099K mutant (9B) (AID 1645876).
Assay [13] can be described thus: Primary qHTS for inhibitors of nuclear receptor binding SET domain protein 2 (NSD2) in an RCH-ACV wild type WT cells (2C) (AID 1645877).
The target in assay [14] is Phospholipid hydroperoxide glutathione peroxidase GPX4 (Homo sapiens) (UniProt P36969). As to the kind of experiment: Primary qHTS Assay for Inhibitors of Recombinant Selenoprotein Glutathione Peroxidase 4 (GPX4) (AID 1845192). In a few lines: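 GR-coupled readout: 100 nM GR, 1 mM GSH, 0.5 mM NADPH; NADPH fluorescence (ex 340/em 450 nm) read at t=0 and after 15 min RT. GPX4 200 nM, preincubated 30 min with compound; substrate 0.5 mM CHP.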
Chain of Phospholipid hydroperoxide glutathione peroxidase GPX4 (Homo sapiens) (P36969 whole entry, looked up): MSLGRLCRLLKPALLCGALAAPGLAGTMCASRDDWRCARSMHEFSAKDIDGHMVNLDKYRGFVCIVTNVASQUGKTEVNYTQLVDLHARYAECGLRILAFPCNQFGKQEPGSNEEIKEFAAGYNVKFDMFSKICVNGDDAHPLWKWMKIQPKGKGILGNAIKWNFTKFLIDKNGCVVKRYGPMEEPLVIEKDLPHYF

On to `CC[C@]12C=CCN3CC[C@]4(C(=C(C(=O)OC)C1)Nc1ccccc14)[C@@H]32`, for which the Potency result in [1], in [2], in assay [3], in assay [4], in assay [5] and in assay [6] was “inactive” throughout. For the same compound, in assay [7], the Potency is 0.042 µM (active).
As to `C/C=C1/CN2CC[C@]34C(=C(C(=O)OC)[C@H]1C[C@H]23)Nc1ccccc14`, the Potency entry in assay [8], in assay [1], in [2], in [3], in assay [5] and in assay [6] was “inactive” in each case. For the same compound, in assay [7], the Potency result is “inactive”.
In the case of `CCC1/C=C/C=CCC(C)C(O)[C@@](C)(O)C(=O)C(C)C(O)C(C)C(=O)C(C)C(O)C(C)C=CC(=O)O[C@H]2C(C)C(CC1)O[C@]1(CCC(C)C(CC(C)O)O1)C2C` (some centres not stated), the values for the activity change, negative = inhibition in assay [9] (HiBiT) and in assay [9] (Viability) were -31.9% (inactive) and -23.7% (inactive), respectively.
Consider `CC(N[C@H]1C[C@@H]1c1ccccc1)c1ccc2c(c1)OCCO2` (some centres not stated), for which the Potency entry in [10], in assay [12] and in assay [13] was “inactive” in each case. The activity change, negative = inhibition in [11] was -4.37%.
As for `CC(=O)O[C@@]12CO[C@@H]1C[C@H](O)[C@@]1(C)C(=O)[C@H](O)C3=C(C)[C@@H](O)C[C@@](O)([C@@H](OC(=O)c4ccccc4)[C@H]21)C3(C)C`, the Potency result in assay [10] and in assay [12] was “inactive” throughout.
With `O=C(CBr)N1CC([N+](=O)[O-])([N+](=O)[O-])C1`, in [11], the activity change, negative = inhibition was -11.3% [at 114 µM].
In the case of `COC[C@H]1OC(=O)c2coc3c2[C@@]1(C)C1=C(C3=O)[C@@H]2CC[C@H](O)[C@@]2(C)C[C@H]1OC(C)=O`, the results for the Potency in assay [12] and in assay [13] were 13.2 µM (active) and 11.8 µM (active), respectively.
Regarding `O=C1/C(=C\c2ccccc2)C[C@@]2(O)[C@H]3Cc4ccc(O)c5c4[C@@]2(CCN3CC2CC2)[C@H]1O5`, the Potency in assay [9] (HiBiT) is 3.52 µM (active).
With `COc1cc(C)[nH]c(=O)c1CNC(=O)c1c(C)n([C@H](C)C2CCN(CC(F)(F)F)CC2)c2ccccc12`, the Potency entry in assay [10] and in assay [13] was “inactive” each time. Further, the activity change, negative = inhibition in assay [11] was 4.42%.
As for `CC(C)(NC(=O)O[C@@H]1CN2CCC1CC2)c1csc(-c2ccc(F)cc2)n1`, the Potency result in [10] was “inactive”.
On to `COC(=O)[C@@]12OC[C@]34[C@H]([C@@H](O)[C@@H]1O)[C@@]1(C)CC(=O)C(O)=C(C)[C@@H]1C[C@H]3OC(=O)[C@H](OC(=O)/C=C(\C)C(C)C)[C@@H]24`, for which the activity change, negative = inhibition was -94.1% in assay [11] and -8.02% (inactive) in assay [9] (Viability). Also, the results for the Potency in [12], in assay [13] and in assay [9] (HiBiT) were 0.296 µM (active), 0.235 µM (active) and 0.0883 µM (active), respectively.
`COC12C(COC(N)=O)C3=C(C(=O)C(C)=C(N)C3=O)N1CC1C2N1C` (configuration not stated): in assay [10], the Potency result is “inactive”. In addition, the Potency is 1.66 µM (active) in [12] and 1.05 µM (active) in assay [13].
Turning to `C[C@@H]1CC[C@@]2(OC1)O[C@H]1C[C@H]3[C@@H]4CC=C5C[C@@H](O[C@@H]6O[C@H](CO)[C@@H](O[C@@H]7O[C@@H](C)[C@H](O)[C@@H](O)[C@H]7O)[C@H](O)[C@H]6O[C@@H]6O[C@@H](C)[C@H](O)[C@@H](O)[C@H]6O)CC[C@]5(C)[C@H]4CC[C@]3(C)[C@H]1[C@@H]2C`, the Potency entry in [10] is “inactive”. Also, the Potency was 2.35 µM (active) in assay [12], 3.32 µM (active) in assay [13], 22.2 µM (active) in assay [9] (HiBiT) and 17.6 µM (active) in assay [9] (Viability).
For `CC(C)[C@]12O[C@H]1[C@@H]1O[C@@]13[C@@]1(C)CCC4=C(COC4=O)[C@@H]1C[C@@H]1O[C@@]13C2=O`, the Potency entry in assay [10] and in [14] was “inactive” in each case. The activity change, negative = inhibition was -93.1% in assay [11] and 4.52% (inactive) in [9] (Viability). Besides, the Potency is 0.0372 µM (active) in assay [12], 0.0332 µM (active) in assay [13] and 0.0497 µM (active) in [9] (HiBiT).
On to `CN1C(=O)[C@@H](NC(=O)[C@H](CCC(F)(F)F)[C@H](CCC(F)(F)F)C(N)=O)N=C(c2ccccc2)c2ccccc21`, for which the Potency entry in assay [10], in assay [12], in assay [13] and in [14] was “inactive” throughout. Also, the activity change, negative = inhibition in assay [11] is -8.27%.
Regarding `CC1(C)CC[C@]2(NC(=O)C(C)(F)F)CC[C@]3(C)[C@H](C(=O)C=C4[C@@]5(C)C=C(C#N)C(=O)C(C)(C)[C@@H]5CC[C@]43C)[C@@H]2C1`, the Potency in [11] was 1 µM (active); in [13] it was 7.42 µM (active); in [9] (HiBiT), 1.57 µM (active). Moreover, the Potency entry in assay [14] is “inactive”.
Regarding `CC(C)(O)/C=C\C(=O)[C@](C)(O)[C@H]1[C@H](O)C[C@]2(C)[C@@H]3CC=C4[C@@H](C=C(O)C(=O)C4(C)C)[C@]3(C)C(=O)C[C@@]12C`, the Potency in assay [11] was 0.794 µM (active); in [12] it was 0.0525 µM (active); in assay [13] it was 0.0468 µM (active); in assay [9] (HiBiT), 6.25 µM (active). In addition, the activity change, negative = inhibition in [9] (Viability) was 186% (inactive).
As to `COC(=O)[C@]12CCC(C)(C)C[C@H]1[C@H]1C(=O)C=C3[C@@]4(C)C=C(C#N)C(=O)C(C)(C)[C@@H]4CC[C@@]3(C)[C@]1(C)CC2`, the Potency was 2.82 µM (active) in assay [10], 1 µM (active) in [11], 5.9 µM (active) in [13] and 1.57 µM (active) in [9] (HiBiT).
Take `C[C@@]12OC(=O)[C@]1([C@@H](O)[C@@H]1C=CCCC1)NC(=O)[C@@H]2CCCl`: the activity change, negative = inhibition in assay [11] was -97.7%. Besides, the Potency in assay [12] was 0.118 µM (active); in [13], 0.105 µM (active); in assay [9] (HiBiT), 0.176 µM (active). Besides, the Potency result in [14] is “inactive”.
Turning to `C[C@@H](C1CC[C@@]2(O)C3=CC(=O)[C@@H]4C[C@@H](O)[C@@H](O)C[C@]4(C)[C@H]3CC[C@]12C)[C@H](O)CCC(C)(C)O` (some centres not stated), the activity change, negative = inhibition in assay [11] is -30.2%. Moreover, the Potency result in assay [12] and in [13] was “inactive” throughout.
Regarding `C=C[C@H]1CN2CCC1C[C@@H]2[C@@H](O)c1ccnc2ccccc12` (some centres not stated), the Potency result in assay [10], in [12] and in assay [13] was “inactive” throughout. In addition, the activity change, negative = inhibition in assay [11] is -29.6%.
In the case of `N#CC(O[C@@H]1O[C@H](CO[C@@H]2O[C@H](CO)[C@@H](O)[C@H](O)[C@H]2O)[C@@H](O)[C@H](O)[C@H]1O)c1ccccc1` (some centres not stated), the Potency entry in assay [10], in assay [12] and in [13] was “inactive” in each case.
For `Cn1c(/C=C/CO)c(CO)c2c1C(=O)C=C(N1CC1)C2=O`, the Potency result in [10], in assay [11], in [12], in [13] and in assay [14] was “inactive” throughout.
Regarding `Cc1[nH]ncc1-c1cc2nc([C@@H]3CC4CCN3CC4)[nH]c(=O)c2s1`, the Potency in assay [12] was 2.35 µM (active); in [13], 0.934 µM (active); in assay [9] (HiBiT), 4.43 µM (active). The activity change, negative = inhibition in assay [9] (Viability) is 15.9% (inactive).
